Measured values from the supplement of paper PMC10849652.
The full data set covers some 7,900 targets. This sample favours those with a hit. About 0.6% of all pairs of compound and target were hits. A number with no mark means an inactive call.

Tests used:
Assay in all cases: log2 fold change, soluble protein after heating vs DMSO (PISA); higher = thermal stabilisation; K562 cells, 10 uM, 30 min; active = over 0.2 and 3.5 SD of the protein, either way, in both replicates (recomputed)
[1] = compound: C#Cc1cccc(Nc2ncnc3cc(OCCOC)c(OCCOC)cc23)c1 [erlotinib]
Summary of the method: (§1)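 Thermal stability values are relative to control samples and come from duplicates. They are expressed as log2 fold changes. For measurement, K562 cells (2×10^6 cells/mL) received 10 μM compound for 30 min, and aliquots were heated for 3 min over 48°C-58°C, pooled, and extracted at 4°C in PBS with 0.5% NP-40. Soluble protein, the supernatant after 21,000xg for 90 min, was quantified by TMTpro 16plex LC-MS/MS with equalised channel sums.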

[2] = compound: C/C(=N\NC(=O)C1=CC(=CC=C1)S(=O)(=O)N2CCOCC2)/C3=C(C=CC(=C3)Cl)O
Summary of the method: as §1

[3] = compound: C1=CC(=C(C=C1Cl)C2=NC3=NC=CN=C3C(=N2)NC4=CC=NC=C4)F
Summary of the method: as §1

[4] = compound: C1=CC(=CC=C1C2=NC3=C(N2)C=C(C=C3)C(=O)N)OC4=CC=C(C=C4)Cl
Summary of the method: as §1

[5] = compound: C1=CC2=C(C=CC(=C2)/C=C\3/C(=O)NC(=NCC4=CC=CS4)S3)N=C1
Summary of the method: as §1

[6] = compound: C1=CC2=NC=CN=C2C=C1/C=C/3\C(=O)NC(=O)S3
Summary of the method: as §1

[7] = compound: C1=CC=C(C=C1)C2=NC(=C(N2)C3=CC=NC=C3)C4=CC(=C(C=C4)Cl)O
Summary of the method: as §1

[8] = compound: C1=CC=C2C(=C1)C3=NNC4=CC=CC(=C43)C2=O
Summary of the method: as §1

[9] = compound: C1CCN(C1)C(=O)NC2=CC=CC(=C2)NC3=NC=C(C(=N3)NCCC4=CN=CN4)Br
Summary of the method: as §1

[10] = compound: C1CN(CCC1(CC2=CC=C(C=C2)Cl)N)C3=NC=NC4=C3C=CN4
Summary of the method: as §1

[11] = compound: C1COCCN1CCN2C3=CC=CC=C3N=C2NC(=O)C4=CC(=CC=C4)[N+](=O)[O-] [IRAK-1-4 Inhibitor I]
Summary of the method: as §1

[12] = compound: C=CC(=O)N1CCC[C@@H](n2nc(-c3ccc(Oc4ccccc4)cc3)c3c(N)ncnc32)C1 [ibrutinib]
Summary of the method: as §1

[13] = compound: CC(=O)c1cnc2ccc(-c3cc(Cl)c(O)c(Cl)c3)nc2c1N[C@H]1CC[C@H](CN(C)C)CC1
Summary of the method: as §1

[14] = compound: CC(C)(C)Cn1c(N)nc2ccc(-c3[nH]c(C(C)(C)C)nc3-c3ccc(F)cc3)nc21 [ralimetinib]
Summary of the method: as §1

[15] = compound: CC(C)(O)CC(=O)NCCn1ccc2ncnc(Nc3ccc(Oc4cccc(C(F)(F)F)c4)c(Cl)c3)c21
Summary of the method: as §1

[16] = compound: CC(C)C1=C2N=C(C=C(N2N=C1)NCC3=CC=CC=C3)NCCCCCCN
Summary of the method: as §1

[17] = compound: CC(C)C[C@@H](C=O)NC(=O)[C@H](CC(C)C)NC(=O)[C@H](CC(C)C)NC(=O)OCc1ccccc1
Summary of the method: as §1

[18] = compound: CC(C)N(C[C@H]1O[C@@H](n2cnc3c(N)ncnc32)[C@H](O)[C@@H]1O)[C@H]1C[C@@H](CCc2nc3cc(C(C)(C)C)ccc3[nH]2)C1 [pinometostat]
Summary of the method: as §1

[19] = compound: CC1=C(C(CC(=O)N1)C2=CC=C(C=C2)C(F)(F)F)C(=O)NC3=C(C=C4C(=C3)C=NN4)F
Summary of the method: as §1

[20] = compound: CC1=C(C2=C(C=C1)C(=O)C3=CC=CC=C3N2CCCN)C
Summary of the method: as §1

Sequence of UniProt P40763 (P40763 whole entry, looked up): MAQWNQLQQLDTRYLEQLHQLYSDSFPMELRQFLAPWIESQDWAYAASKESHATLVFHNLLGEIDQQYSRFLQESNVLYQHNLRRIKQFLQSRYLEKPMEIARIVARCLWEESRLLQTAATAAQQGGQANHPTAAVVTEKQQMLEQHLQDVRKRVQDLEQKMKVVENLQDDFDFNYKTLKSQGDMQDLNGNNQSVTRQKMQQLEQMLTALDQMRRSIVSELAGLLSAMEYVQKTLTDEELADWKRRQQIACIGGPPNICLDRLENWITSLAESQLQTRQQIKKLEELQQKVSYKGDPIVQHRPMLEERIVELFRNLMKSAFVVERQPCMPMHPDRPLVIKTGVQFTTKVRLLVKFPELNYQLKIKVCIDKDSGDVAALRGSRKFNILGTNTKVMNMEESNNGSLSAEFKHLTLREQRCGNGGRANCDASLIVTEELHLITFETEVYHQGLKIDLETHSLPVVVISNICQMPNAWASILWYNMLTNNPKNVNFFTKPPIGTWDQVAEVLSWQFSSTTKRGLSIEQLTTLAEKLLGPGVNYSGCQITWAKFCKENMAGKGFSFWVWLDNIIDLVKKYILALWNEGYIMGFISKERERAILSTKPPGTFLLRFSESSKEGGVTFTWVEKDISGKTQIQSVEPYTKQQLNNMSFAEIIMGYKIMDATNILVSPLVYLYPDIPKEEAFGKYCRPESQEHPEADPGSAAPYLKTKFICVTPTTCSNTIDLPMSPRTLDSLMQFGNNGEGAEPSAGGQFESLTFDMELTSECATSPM
Sequence of UniProt Q96CW6 (Q96CW6 whole entry, looked up): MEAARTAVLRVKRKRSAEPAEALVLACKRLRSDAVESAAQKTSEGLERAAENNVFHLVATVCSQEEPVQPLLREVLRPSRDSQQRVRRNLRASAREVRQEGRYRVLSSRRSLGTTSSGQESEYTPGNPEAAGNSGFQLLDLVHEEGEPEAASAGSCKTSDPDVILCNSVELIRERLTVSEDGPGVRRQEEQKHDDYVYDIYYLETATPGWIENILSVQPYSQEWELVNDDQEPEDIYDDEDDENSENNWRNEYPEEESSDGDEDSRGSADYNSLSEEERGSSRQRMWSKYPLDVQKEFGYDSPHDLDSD
Sequence of UniProt P35610 (P35610 whole entry, looked up): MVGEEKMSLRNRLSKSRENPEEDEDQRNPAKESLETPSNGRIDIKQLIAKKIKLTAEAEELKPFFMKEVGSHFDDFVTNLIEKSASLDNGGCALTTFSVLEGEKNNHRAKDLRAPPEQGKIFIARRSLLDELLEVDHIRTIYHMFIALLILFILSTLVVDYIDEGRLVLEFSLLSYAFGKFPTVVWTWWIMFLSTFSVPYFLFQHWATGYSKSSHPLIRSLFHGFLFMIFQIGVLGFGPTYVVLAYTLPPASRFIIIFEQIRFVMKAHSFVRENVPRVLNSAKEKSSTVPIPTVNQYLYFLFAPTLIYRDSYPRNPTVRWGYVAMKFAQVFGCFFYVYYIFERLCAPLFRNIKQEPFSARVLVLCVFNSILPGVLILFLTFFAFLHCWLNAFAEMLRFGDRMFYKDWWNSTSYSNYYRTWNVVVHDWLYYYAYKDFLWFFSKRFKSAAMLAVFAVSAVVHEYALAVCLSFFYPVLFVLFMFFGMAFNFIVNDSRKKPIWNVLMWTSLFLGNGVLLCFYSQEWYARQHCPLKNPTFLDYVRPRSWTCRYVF
Sequence of UniProt Q8WUH2 (Q8WUH2 whole entry, looked up): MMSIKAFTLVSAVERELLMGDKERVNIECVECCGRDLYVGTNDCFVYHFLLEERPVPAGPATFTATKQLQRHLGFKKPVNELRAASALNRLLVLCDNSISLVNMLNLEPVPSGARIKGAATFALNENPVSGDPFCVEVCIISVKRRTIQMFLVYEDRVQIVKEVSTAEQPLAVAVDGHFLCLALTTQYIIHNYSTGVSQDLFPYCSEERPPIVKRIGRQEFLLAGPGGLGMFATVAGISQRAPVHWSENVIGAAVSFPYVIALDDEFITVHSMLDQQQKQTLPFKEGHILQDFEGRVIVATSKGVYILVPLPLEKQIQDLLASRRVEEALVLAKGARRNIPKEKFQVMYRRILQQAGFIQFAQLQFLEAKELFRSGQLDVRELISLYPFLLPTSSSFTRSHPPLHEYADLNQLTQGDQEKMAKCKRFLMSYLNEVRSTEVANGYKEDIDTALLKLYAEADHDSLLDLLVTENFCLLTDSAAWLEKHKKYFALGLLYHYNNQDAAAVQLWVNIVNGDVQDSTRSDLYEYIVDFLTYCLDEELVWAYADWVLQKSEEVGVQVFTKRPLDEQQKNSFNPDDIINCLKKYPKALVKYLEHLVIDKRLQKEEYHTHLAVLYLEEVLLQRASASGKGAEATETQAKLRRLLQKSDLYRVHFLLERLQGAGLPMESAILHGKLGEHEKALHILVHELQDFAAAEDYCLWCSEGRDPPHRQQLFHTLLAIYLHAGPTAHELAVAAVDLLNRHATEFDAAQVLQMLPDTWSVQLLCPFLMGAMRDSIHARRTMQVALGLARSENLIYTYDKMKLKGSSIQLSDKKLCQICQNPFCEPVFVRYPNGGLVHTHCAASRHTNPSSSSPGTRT
Sequence of UniProt Q9Y5L4 (Q9Y5L4 whole entry, looked up): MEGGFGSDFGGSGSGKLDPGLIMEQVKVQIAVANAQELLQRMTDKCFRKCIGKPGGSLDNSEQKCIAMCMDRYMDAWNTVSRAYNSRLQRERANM
Sequence of UniProt Q9Y5B9 (Q9Y5B9 whole entry, looked up): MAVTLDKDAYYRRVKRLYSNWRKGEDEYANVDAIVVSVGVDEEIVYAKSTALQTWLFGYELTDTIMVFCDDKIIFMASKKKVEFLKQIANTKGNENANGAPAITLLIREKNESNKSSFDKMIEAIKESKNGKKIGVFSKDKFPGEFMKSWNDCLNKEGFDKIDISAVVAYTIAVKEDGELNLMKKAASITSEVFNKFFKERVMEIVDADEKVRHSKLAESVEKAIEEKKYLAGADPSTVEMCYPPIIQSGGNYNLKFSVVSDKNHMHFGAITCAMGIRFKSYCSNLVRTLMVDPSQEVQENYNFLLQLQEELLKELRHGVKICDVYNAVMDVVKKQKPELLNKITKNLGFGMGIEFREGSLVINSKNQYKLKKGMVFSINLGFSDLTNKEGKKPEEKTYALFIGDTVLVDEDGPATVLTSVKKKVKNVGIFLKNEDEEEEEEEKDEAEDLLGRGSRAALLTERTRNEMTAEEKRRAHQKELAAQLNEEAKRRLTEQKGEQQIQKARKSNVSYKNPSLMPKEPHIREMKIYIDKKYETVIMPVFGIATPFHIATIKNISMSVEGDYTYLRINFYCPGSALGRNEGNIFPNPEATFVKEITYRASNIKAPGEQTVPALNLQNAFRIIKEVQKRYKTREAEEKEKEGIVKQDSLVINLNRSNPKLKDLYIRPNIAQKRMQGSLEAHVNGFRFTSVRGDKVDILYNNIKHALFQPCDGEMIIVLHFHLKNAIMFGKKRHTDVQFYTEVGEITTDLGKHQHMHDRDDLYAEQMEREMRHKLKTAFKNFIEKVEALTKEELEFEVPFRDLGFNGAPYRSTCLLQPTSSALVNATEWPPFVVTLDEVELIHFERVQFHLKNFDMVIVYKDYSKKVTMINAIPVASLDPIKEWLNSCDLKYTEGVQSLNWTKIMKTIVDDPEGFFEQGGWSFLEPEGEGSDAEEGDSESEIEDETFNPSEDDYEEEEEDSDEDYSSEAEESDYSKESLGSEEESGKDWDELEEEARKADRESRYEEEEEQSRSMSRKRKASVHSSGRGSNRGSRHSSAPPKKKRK
Sequence of UniProt P63165 (P63165 whole entry, looked up): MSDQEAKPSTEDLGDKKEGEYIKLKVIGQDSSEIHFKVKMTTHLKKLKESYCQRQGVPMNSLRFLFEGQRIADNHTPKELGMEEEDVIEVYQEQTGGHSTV
Sequence of UniProt Q99523 (Q99523 whole entry, looked up): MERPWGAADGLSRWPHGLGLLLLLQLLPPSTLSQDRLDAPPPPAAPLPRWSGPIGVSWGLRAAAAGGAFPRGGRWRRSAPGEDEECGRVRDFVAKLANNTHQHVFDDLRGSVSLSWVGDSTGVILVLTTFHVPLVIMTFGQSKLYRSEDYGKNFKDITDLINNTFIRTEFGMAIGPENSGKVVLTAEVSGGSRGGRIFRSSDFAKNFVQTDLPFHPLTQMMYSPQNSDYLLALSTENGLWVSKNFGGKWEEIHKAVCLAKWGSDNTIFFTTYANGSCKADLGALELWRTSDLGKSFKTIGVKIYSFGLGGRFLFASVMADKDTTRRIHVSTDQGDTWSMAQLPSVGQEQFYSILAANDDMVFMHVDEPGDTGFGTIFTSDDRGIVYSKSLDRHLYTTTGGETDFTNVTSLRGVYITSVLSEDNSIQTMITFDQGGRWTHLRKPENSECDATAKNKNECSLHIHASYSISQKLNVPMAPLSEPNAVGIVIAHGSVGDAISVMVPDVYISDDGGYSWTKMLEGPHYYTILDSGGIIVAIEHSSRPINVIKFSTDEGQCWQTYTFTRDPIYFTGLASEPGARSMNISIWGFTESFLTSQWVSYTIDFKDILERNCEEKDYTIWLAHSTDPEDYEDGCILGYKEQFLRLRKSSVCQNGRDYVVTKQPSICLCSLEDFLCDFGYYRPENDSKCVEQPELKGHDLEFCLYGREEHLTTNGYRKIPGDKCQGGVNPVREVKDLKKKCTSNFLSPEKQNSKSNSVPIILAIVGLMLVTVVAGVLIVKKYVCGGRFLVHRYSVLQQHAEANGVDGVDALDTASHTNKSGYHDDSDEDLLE
Sequence of UniProt Q16385 (Q16385 whole entry, looked up): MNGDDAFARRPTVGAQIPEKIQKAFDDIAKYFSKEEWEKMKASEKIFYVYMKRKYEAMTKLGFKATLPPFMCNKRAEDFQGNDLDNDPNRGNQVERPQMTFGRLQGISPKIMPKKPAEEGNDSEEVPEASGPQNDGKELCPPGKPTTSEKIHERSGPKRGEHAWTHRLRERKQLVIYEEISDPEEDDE

Target	log2 fold change [1]	log2 fold change [2]	log2 fold change [3]	log2 fold change [4]	log2 fold change [5]	log2 fold change [6]	log2 fold change [7]	log2 fold change [8]	log2 fold change [9]	log2 fold change [10]	log2 fold change [11]	log2 fold change [12]	log2 fold change [13]	log2 fold change [14]	log2 fold change [15]	log2 fold change [16]	log2 fold change [17]	log2 fold change [18]	log2 fold change [19]	log2 fold change [20]
SUPT5H (UniProt O00267)	0.05	0.084	0.065	0.011	0.017	0.021	0.02	0.006	-0.017	0.011	-0.009	-0.068	0.066	-0.009	-0.065	-0.046	0.013	-0.017	-0.035	-0.08
STK26 (UniProt Q9P289)	0.058	-0.014	0.195	-0.014	-0.008	0.124	-0.015	-0.08	0.023	0.02	0.03	-0.272 (active)	-0.344 (active)	-0.022	-0.081	-0.071	0.03	-0.019	0.022	-0.07
TERF2IP (UniProt Q9NYB0)	-0.046	0	-0.016	-0.003	0.022	0.049	-0.038	-0.074	-0.047	-0.006	-0.023	-0.009	-0.151	0.038	0.034	-0.147	0.058	0.024	0.007	-0.33 (active)
TLK2 isoform 2 (UniProt Q86UE8)	0	0.008	0.04	0.074	-0.041	-0.016	0.064	0	0.017	-0.048	0.035	-0.011	-0.144	-0.003	-0.077	0.011	0.025	-0.004	-0.015	0.282 (active)
SORT1 (UniProt Q99523)	0.005	-0.024	0.03	-0.012	0.014	0.034	0.022	-0.018	-0.012	0.06	0.044	0.044	0.031	-0.005	-0.027	-0.202	-0.028	-0.03	-0.002	-0.019
SLC7A6OS (UniProt Q96CW6)	-0.015	0.018	0.035	-0.039	0.007	0.042	0.045	-0.025	-0.015	0.022	0.018	-0.027	0.046	0.134	-0.032	0.045	-0.019	0.273 (active)	0.014	-0.199
SSX2 (UniProt Q16385)	-0.068	-0.078	-0.023	0.038	0.175	0.044	-0.032	-0.035	-0.022	-0.004	-0.038	-0.004	-0.006	-0.03	0.022	-0.044	0.123	-0.065	0.021	-1.33 (active)
SUPT16H (UniProt Q9Y5B9)	0.177	0.25	0.091	-0.012	0.155	0	0.064	0.098	-0.098	-0.011	-0.155	-0.139	-0.259	-0.059	-0.174	-0.26	0.083	0.044	-0.015	-1.34 (active)
TIMM13 (UniProt Q9Y5L4)	0.018	0	0.315	0	0.003	0.111	0.063	-0.005	-0.025	-0.006	-0.031	0.012	0.01	-0.008	-0.145	0.048	-0.085	-0.092	0.018	0.092
SUMO1 (UniProt P63165)	-0.126	0.167	0.006	-0.06	0.182	0.043	0.045	-0.06	0.211	0.033	-0.079	-0.007	-0.077	0.053	0.139	-0.065	0.01	0.022	0.042	-0.125
SOAT1 (UniProt P35610)	0.174	0.099	-0.034	-0.063	0.141	0.063	0.074	-0.038	0.001	0.026	0.1	-0.008	-0.031	0.031	-0.04	-0.014	0.303	-0.017	-0.041	0.053
SLC27A2 (UniProt O14975)	0	0.057	0.054	0.032	0.101	0.005	0.108	0.018	-0.001	0.035	-0.039	0.144	-0.125	0.013	0.366 (active)	0.015	0.055	0.01	-0.045	0.03
TBC1D10B (UniProt Q4KMP7)	-0.013	0.063	-0.018	0.039	-0.008	0.036	-0.033	-0.109	-0.024	-0.033	-0.001	0.025	-0.342 (active)	0.009	-0.006	-0.027	0.021	0.063	-0.015	0.057
STAT3 (UniProt P40763)	-0.023	0.147	0.026	0.007	0.031	0.031	0.011	-0.001	-0.01	-0.036	-0.038	-0.044	0.009	-0.001	-0.08	-0.261 (active)	0.024	0	-0.05	-0.057
TGFBRAP1 (UniProt Q8WUH2)	0.064	0.217	-0.046	-0.119	0.084	0.062	0.194	0.121	-0.06	-0.053	-0.088	-0.067	-0.119	0.33	-0.108	-0.424	-0.037	0.046	0.052	-0.017
TANGO6 (UniProt Q9C0B7)	0.208	0.032	-0.003	-0.026	-0.001	0.057	0.025	-0.056	-0.026	0	-0.117	-0.077	0.052	0.197	-0.153	-0.098	-0.068	0	0.013	0.006
